From ChEMBL document CHEMBL1157539, “Thousands of chemical starting points for antimalarial lead identification” (Nature, 2010) come the findings set out here.

As usually defined, the Inhibition is the share of the control response that was lost under treatment.

Structures are written as SMILES.

Format in all cases: functional
Test [1] relates to Plasmodium falciparum. As to the kind of experiment: GSK_TCMDC: Inhibition of Plasmodium falciparum 3D7 in whole red blood cells, using parasite LDH activity as an index of growth. Test compounds present at 2uM.
Test [2] deals with Plasmodium falciparum. As to the kind of experiment: GSK_TCMDC: Inhibition of Plasmodium falciparum Dd2 in whole red blood cells, using parasite LDH activity as an index of growth. Test compounds present at 2uM.
The next test relates to HepG2. As to the kind of experiment: GSK_TCMDC: Percent inhibition of human HepG2 cell line. Test compounds present at 10uM.

`COc1cc2nc(N3CCC(CNC(=O)/C=C/c4cccc(C)c4)CC3)nc(N)c2cc1OC`: the Inhibition with Plasmodium falciparum [1] is 100%; in the test on Plasmodium falciparum [2], 68%; in the test on HepG2 it was 16%.
`NC1CCN(Cc2ccc(-c3cccc(-c4nc5cc(F)ccc5[nH]4)c3)cc2)C1.O=C(O)C(F)(F)F` (stereo not given): the Inhibition was found to be 100% with Plasmodium falciparum [1], 16% in the test on Plasmodium falciparum [2] and 47% with HepG2.
In the case of `COc1cc2nc(N3CCN(c4cc(C)ccc4C)CC3)nc(N)c2cc1OC.Cl`, the Inhibition worked out at 98% with Plasmodium falciparum [1], 12% with Plasmodium falciparum [2] and 66% with HepG2.
Regarding `CC(C)N1CCC(N(Cc2ccc(-c3ccc(C(F)(F)F)cc3)cc2)C(=O)Cn2c(SCc3cccc(F)c3F)cc(=O)c3c2CCC3)CC1.O=C(O)C(O)C(O)C(=O)O`, the figures for the Inhibition with Plasmodium falciparum [1], with Plasmodium falciparum [2] and in the test with HepG2 were 88%, 42% and 44%, respectively.
In the case of `O=C(N[C@@H](CC1CCCCC1)C(=O)NCCc1ccc(Cl)c(Cl)c1)c1ccc(O)c(-c2ccc(Cl)c(Cl)c2)c1`, the values for the Inhibition in the test on Plasmodium falciparum [1], with Plasmodium falciparum [2] and in the test on HepG2 were 100%, 99% and 0%, respectively.
Consider `CC(C)N1CCC(N(Cc2ccc(-c3ccc(C(F)(F)F)cc3)cc2)C(=O)CCCn2c(CCc3cccc(F)c3F)nc(=O)c3ccccc32)CC1.O=C(O)C(O)C(O)C(=O)O`, for which the Inhibition worked out at 89% in the test with Plasmodium falciparum [1], 60% with Plasmodium falciparum [2] and 45% with HepG2.
Regarding `COc1nc2c(CCN3CCC(NCc4ccc5c(c4)NC(=O)CO5)CC3)c(Cl)cnc2cc1F.Cl`, the figures for the Inhibition in the test with Plasmodium falciparum [1], in the test with Plasmodium falciparum [2] and in the test with HepG2 were 99%, 21% and 15%, respectively.
In the case of `NCC1CCCN1Cc1ccc(-c2ccc(-c3nc4cc(F)ccc4[nH]3)cc2)cc1.O=C(O)C(F)(F)F` (stereo not given), the results for the Inhibition in the test on Plasmodium falciparum [1], in the test on Plasmodium falciparum [2] and in the test with HepG2 were 100%, 100% and 31%, respectively.
On to `CC(C)(C)c1ccc2[nH]c(-c3ccc(C(=O)NCCCc4ccccc4)cc3)nc2c1`, for which the Inhibition with Plasmodium falciparum [1] was determined as 95%; with Plasmodium falciparum [2] it was 14%; in the test on HepG2, 11%.
On the same counts, the results for `O=C(Nc1ccc(Cl)c(Cl)c1)Nc1ccc2nccc(N3CCN(Cc4ccccc4)CC3)c2c1` are 100%, 100% and 31%.
In the case of `CCc1c[nH]c2c(N3CCCC3=O)cc(C(=O)N[C@@H](Cc3ccccc3)[C@H](O)CNC(C)(C)c3cccc(C(F)(F)F)c3)cc12.O=CO`, the Inhibition was found to be 98% in the test with Plasmodium falciparum [1], 99% in the test with Plasmodium falciparum [2] and 10% with HepG2.
As to `CCCCCCCn1c(=N)n(CC(O)c2ccc(Cl)c(Cl)c2)c2ccccc21.Cl` (stereo not given), the figures for the Inhibition in the test on Plasmodium falciparum [1], in the test with Plasmodium falciparum [2] and with HepG2 were 98%, 100% and 99%, respectively.
On the same counts, the results for `c1ccc(-c2nc(NC3CCCCC3)cc(C3CC3)n2)nc1` are 97%, 76% and 35%.
The matching figures for `CC(=O)Oc1c(C2CCN(CCCCNC(=O)c3ccc(-c4ccc(C#N)cc4)cc3)CC2)ccc2c1CCCC2`: 88%, 52% and 21%.
As to `COc1cccc(Nc2nnc(SCC(=O)NNC(=O)c3ccccn3)s2)c1`, the Inhibition was determined as 99% in the test on Plasmodium falciparum [1], 95% in the test with Plasmodium falciparum [2] and 52% in the test with HepG2.
On the same counts, the results for `COc1ccc2ccccc2c1CCCCN1CCN(CC(c2ccc(F)cc2)N2CCC(N3CCCC3)CC2)CC1.O=C(O)C(F)(F)F` (stereo not given) are 99%, 73% and 74%.
For the compound `COc1ccc2nccc([C@@H](O)CN3CCC(NC(=O)c4ccc(Cl)c(Cl)c4)CC3)c2c1`, the Inhibition was 96% in the test on Plasmodium falciparum [1], 57% in the test on Plasmodium falciparum [2] and 21% with HepG2.
For the compound `CC(C)C(C(=O)n1ncc2c3c(N)nc(N)nc3ccc21)C(C)C`, the Inhibition was determined as 98% in the test on Plasmodium falciparum [1], 8% with Plasmodium falciparum [2] and 67% in the test with HepG2.
The matching figures for `COC(=O)C(NC(=O)c1ccc(-c2ccc(-c3nc4ccccc4[nH]3)s2)cc1)c1ccc(O)cc1` (stereo not given): 83%, 49% and 99%.
For `COc1cccc(CN2CCN(C(c3ccccc3)c3ccccc3)CC2)c1O.O=C(O)C(=O)O`, the Inhibition turned out to be 99% with Plasmodium falciparum [1], 98% with Plasmodium falciparum [2] and 6% in the test with HepG2.
Consider `O=C(Nc1ccc(Cl)cc1)c1cc(Cl)ccc1NC(=O)C1CCc2ccccc2O1` (stereo not given), for which the Inhibition in the test on Plasmodium falciparum [1] was 98%; in the test on Plasmodium falciparum [2] it was 63%; in the test on HepG2, 1%.
For the compound `O=C(Nc1cccc(-c2cccc(-c3nc4cc(C(F)(F)F)ccc4[nH]3)c2)c1)c1ccoc1`, the Inhibition came out at 99% in the test on Plasmodium falciparum [1], 61% with Plasmodium falciparum [2] and 32% in the test on HepG2.
With `O=C(Nc1ccc(-n2ccc(C(F)(F)F)n2)cc1)c1cccs1`, the Inhibition with Plasmodium falciparum [1] is 89%; with Plasmodium falciparum [2] it was 67%; with HepG2, 6%.
On the same counts, the results for `Oc1ccc(-c2ccccc2)cc1CN1CCCCC1` are 93%, 70% and 3%.
As for `CC(O)C1CCCCN1C(=O)c1cccc(-c2ccc(-c3nc4cc(F)ccc4[nH]3)cc2)c1` (stereo not given), the Inhibition came to 100% with Plasmodium falciparum [1], 99% with Plasmodium falciparum [2] and 46% in the test with HepG2.
In the case of `CN1CCC(C(=O)Nc2ccc(-c3ccc(-c4nc5ccccc5[nH]4)s3)cc2)CC1`, the figures for the Inhibition in the test on Plasmodium falciparum [1], with Plasmodium falciparum [2] and with HepG2 were 99%, 22% and 30%, respectively.
With `CC(NC(=O)NC1CCC(CCN2CCCc3ccccc32)CC1)c1cccc2ccccc12.O=C(O)C(F)(F)F` (stereo not given), the Inhibition is recorded as 90% in the test with Plasmodium falciparum [1], 83% in the test on Plasmodium falciparum [2] and 0% in the test with HepG2.
Consider `COC(=O)c1c(NC(=O)c2cccc(C(F)(F)F)c2)sc2c1CCN(Cc1ccccc1)C2.Cl`, for which the Inhibition turned out to be 84% with Plasmodium falciparum [1], 61% with Plasmodium falciparum [2] and 9% in the test with HepG2.
Take `CN(C)CC1CCCN1Cc1ccccc1-c1cnn(C)c(=O)c1Oc1ccccc1F.O=C(O)C(F)(F)F` (stereo not given): the Inhibition with Plasmodium falciparum [1] came out at 95%; with Plasmodium falciparum [2], 27%; in the test on HepG2, 18%.
Consider `Fc1ccc2[nH]c(-c3cccc(-c4ccc(CN5CCCCC5)cc4)c3)nc2c1.O=C(O)C(F)(F)F`, for which the Inhibition in the test with Plasmodium falciparum [1] turned out to be 99%; in the test with Plasmodium falciparum [2], 97%; with HepG2, 46%.
